Assay results taken from PubChem BioAssay (NCATS).
Several values for one entry are separate records, joined by “and”; a condition that tells them apart may be missing. Equal entries are not always repeated. Results filed as inconclusive are left out. Activity calls are given as the source filed them. Unless noted, calls follow the shape of the dose curve; as a rule, active = well fitted curve in either direction with a large enough effect (not every such curve was filed as active); inconclusive = small, poorly fitted or top-dose-only effect, or another doubt; inactive = flat fitted curve, though single readings scatter.

Molecular target: Glucocorticoid receptor (Homo sapiens) (UniProt P04150)
Sequence (P04150 whole entry, looked up): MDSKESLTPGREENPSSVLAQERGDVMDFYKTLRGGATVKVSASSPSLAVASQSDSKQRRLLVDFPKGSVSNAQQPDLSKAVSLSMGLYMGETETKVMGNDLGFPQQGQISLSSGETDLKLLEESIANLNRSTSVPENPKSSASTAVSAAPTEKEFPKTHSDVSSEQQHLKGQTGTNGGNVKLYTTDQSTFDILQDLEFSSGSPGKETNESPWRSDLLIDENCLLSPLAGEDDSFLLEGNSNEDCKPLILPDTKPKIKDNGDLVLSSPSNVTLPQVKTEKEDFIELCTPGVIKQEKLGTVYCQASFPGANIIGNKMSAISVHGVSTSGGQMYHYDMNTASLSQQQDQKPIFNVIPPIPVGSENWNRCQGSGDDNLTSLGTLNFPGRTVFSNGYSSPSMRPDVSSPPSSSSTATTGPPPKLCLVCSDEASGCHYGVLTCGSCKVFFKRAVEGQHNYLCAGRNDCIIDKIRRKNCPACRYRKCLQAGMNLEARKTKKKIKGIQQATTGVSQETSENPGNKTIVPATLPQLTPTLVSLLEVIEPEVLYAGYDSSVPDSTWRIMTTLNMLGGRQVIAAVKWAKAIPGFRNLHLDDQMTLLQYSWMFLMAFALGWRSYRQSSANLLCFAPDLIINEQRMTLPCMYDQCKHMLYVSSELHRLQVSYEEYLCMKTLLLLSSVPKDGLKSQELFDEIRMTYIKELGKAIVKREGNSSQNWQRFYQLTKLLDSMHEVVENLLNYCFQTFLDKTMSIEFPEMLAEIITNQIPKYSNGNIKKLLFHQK
Assay: GR-EFC Redistribution (AID 451; calls by dose curve; also: potency is read from the fitted curve at half-maximal effect)
Settings: CHO-K1 GR-EFC translocation, beta-gal luminescence, 2 h
Method in brief: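 CHO-K1 cells stably expressing nuclear-localized β-gal enzyme acceptor and GR fused C-terminally to the enzyme donor fragment; ligand-driven nuclear translocation restores β-gal by complementation. Compounds titrated up to 46 uM final, 2 h at 37 °C; luminescence read.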

Q: For N[C@H](CC(=O)O)C(=O)O, which Potency is on record?
A: The Potency was > 46 µM (inactive).

Q: For C[C@@](Cc1ccc(O)c(O)c1)(NN)C(=O)O, which Potency is on record?
A: The Potency was > 46 µM (inactive).

Q: For CC(=O)Oc1cc(C(F)(F)F)ccc1C(=O)O, which Potency is on record?
A: Its Potency is > 20.6 µM (inactive).

Q: With CC1(C)S[C@@H]2[C@H](NC(=O)C3(N)CCCCC3)C(=O)N2[C@H]1C(=O)O as the compound, how does the Potency read?
A: The Potency was > 20.6 µM (inactive).

Q: With O=C1NCCN1c1ncc([N+](=O)[O-])s1 as the compound, how does the Potency read?
A: Its Potency is > 20.6 µM (inactive).

Q: For CC(=O)[C@H]1CC[C@H]2[C@@H]3C=CC4=CC(=O)CC[C@@]4(C)[C@H]3CC[C@]12C, which Potency is on record?
A: The Potency was > 20.6 µM (inactive).

Q: Which Potency does the source give for Cc1cc(C)c(NC(=O)C[C@H](CC(=O)O)c2cccc3ccccc23)c(C(=O)N2CCC3(CCCC3)CC2)c1 here?
A: The Potency was > 46 µM (inactive).

Q: For Cc1cc(-c2ccc(N=Nc3ccc4c(S(=O)(=O)O)cc(S(=O)(=O)O)c(N)c4c3O)c(C)c2)ccc1N=Nc1ccc2c(S(=O)(=O)O)cc(S(=O)(=O)O)c(N)c2c1O, which Potency is on record?
A: Its Potency is > 46 µM (inactive).

Q: For COc1cc(S(C)=O)ccc1-c1nc2ncccc2[nH]1 (stereo not given), which Potency is on record?
A: The Potency was > 20.6 µM (inactive).

Q: Which Potency does the source give for O=C(O)Cc1cc(I)c(Oc2ccc(O)c(I)c2)c(I)c1 here?
A: Its Potency is > 20.6 µM (inactive).

Q: With CCCOc1cc(N)ccc1C(=O)OCCN(CC)CC as the compound, how does the Potency read?
A: Its Potency is > 20.6 µM (inactive).

Q: With O=P(O)(O)OP(=O)(O)O as the compound, how does the Potency read?
A: Its Potency is > 9.22 µM (inactive).

Q: With CC(=O)N=c1sc(S(N)(=O)=O)nn1C as the compound, how does the Potency read?
A: The Potency was > 20.6 µM (inactive).

Q: With COc1ccc(C[C@H](C)NC[C@@H](O)c2ccc(O)c(NC=O)c2)cc1 as the compound, how does the Potency read?
A: The Potency was > 46 µM (inactive).

Q: For Nc1ccc(N=Nc2ccccc2)c(N)n1, which Potency is on record?
A: Its Potency is > 20.6 µM (inactive).

Q: With O=C(O)CCC(=O)c1ccc(-c2ccccc2)cc1 as the compound, how does the Potency read?
A: Its Potency is > 20.6 µM (inactive).

Q: Which Potency does the source give for CN1C(=O)OC(C)(C)C1=O here?
A: The Potency was > 20.6 µM (inactive).

Molecular target: Mitogen-activated protein kinase 10 (Mus musculus) (UniProt Q61831)
Assay: JNK3 AlphaScreen Assay (AID 530);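 also: kinase came from lysate of stimulated human HepG2 cells; signal reports phosphorylation of biotinylated GST-cJun 1-79 at Ser73 with 10 µM ATP; % is scaled to controls: 0 for no effect and ±100 for the full control effect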
Settings: JNK3 lysate, c-Jun phosphorylation; series mostly up to 57.1 µM
Method in brief: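 JNK3 came from HepG2 lysates pre-activated with IL-1beta and TNF-alpha and phosphorylated biotinylated GST-cJun (1-79) at 10 uM ATP, pH 7.6, room temperature. Compounds were titrated. AlphaScreen signal used anti-phospho-cJun (Ser73) antibody.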

Q: Which outcome does the source give for CCCCO here?
A: The outcome was “inactive”.

Q: With Cc1ncc(C[n+]2csc(CCO)c2C)c(N)n1 as the compound, how does the outcome read?
A: Its outcome is “inactive”.

Q: Which outcome does the source give for N[C@H](CC(=O)O)C(=O)O here?
A: Its outcome is “inactive”.

Q: For CC(=O)Oc1cc(C(F)(F)F)ccc1C(=O)O, which outcome is on record?
A: The outcome was “inactive”.

Q: For CC1(C)S[C@@H]2[C@H](NC(=O)C3(N)CCCCC3)C(=O)N2[C@H]1C(=O)O, which outcome is on record?
A: Its outcome is “inactive”.

Q: For O=C1NCCN1c1ncc([N+](=O)[O-])s1, which outcome is on record?
A: Its outcome is “inactive”.

Q: With CCSc1ccc2c(c1)N(CCCN1CCN(C)CC1)c1ccccc1S2 as the compound, how does the outcome read?
A: Its outcome is “inactive”.

Q: For CC(=O)[C@H]1CC[C@H]2[C@@H]3C=CC4=CC(=O)CC[C@@]4(C)[C@H]3CC[C@]12C, which outcome is on record?
A: The outcome was “inactive”.

Q: For CNC(=O)c1c(I)c(C(=O)NCC(=O)Nc2c(I)c(C(=O)O)c(I)c(C(=O)NCCO)c2I)c(I)c(N(C)C(C)=O)c1I, which outcome is on record?
A: Its outcome is “inactive”.

Q: With Cc1cc(C)c(NC(=O)C[C@H](CC(=O)O)c2cccc3ccccc23)c(C(=O)N2CCC3(CCCC3)CC2)c1 as the compound, how does the outcome read?
A: Its outcome is “inactive”.

Q: Which outcome does the source give for Oc1ccc(/C=C/c2cc(O)cc(O)c2)cc1 here?
A: The outcome was “inactive”.

Q: For CN1CCc2c(c3ccccc3n2Cc2ccccc2)C1, which outcome is on record?
A: The outcome was “inactive”.

Q: For O=C(O)Cc1nn(Cc2ccc(Br)cc2F)c(=O)c2ccccc12, which outcome is on record?
A: Its outcome is “inactive”.

Q: For O=C(O)Cc1cc(I)c(Oc2ccc(O)c(I)c2)c(I)c1, which outcome is on record?
A: Its outcome is “inactive”.

Q: For CCCOc1cc(N)ccc1C(=O)OCCN(CC)CC, which outcome is on record?
A: Its outcome is “inactive”.

Q: With O=P(O)(O)OP(=O)(O)O as the compound, how does the activity change, negative = inhibition read?
A: The activity change, negative = inhibition was 0.801% [at 11.4 µM] (inactive).

Q: For CC(=O)N=c1sc(S(N)(=O)=O)nn1C, which outcome is on record?
A: Its outcome is “inactive”.

Q: Which outcome does the source give for COc1ccc(C[C@H](C)NC[C@@H](O)c2ccc(O)c(NC=O)c2)cc1 here?
A: Its outcome is “inactive”.

Q: Which outcome does the source give for O=C(O)CCC(=O)c1ccc(-c2ccccc2)cc1 here?
A: The outcome was “inactive”.

Q: Which outcome does the source give for CN1C(=O)OC(C)(C)C1=O here?
A: The outcome was “inactive”.

Test system: not listed separately
Assay: Cell Viability - Renal Proximal Tubule (AID 545; active = well fitted cell-killing curve with a large enough effect;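 also: cells exposed to compound for 40 hours; 0% = DMSO only and -100% = 100 µM tamoxifen; nearly all actives have a fitted effect of over 40% in size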)
Settings: renal proximal tubule cells viability, primary cells of rat origin; at 91.7 µM (top of the series)
Method in brief: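 Rat kidney proximal tubule cells, freshly isolated; 1000 cells/well, 5 hr settle, compound 40 hr 37 °C. CellTiter-Glo 20 min RT, luminescence read. AC50 by standard Hill fit.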

Q: Which activity change, negative = cytotoxicity does the source give for CCCCO here?
A: The activity change, negative = cytotoxicity was -5.24% (inactive) and 3.29% (inactive).

Q: For Oc1ccc(/C=C/c2cc(O)cc(O)c2)cc1, which activity change, negative = cytotoxicity is on record?
A: The activity change, negative = cytotoxicity was -14.2% (inactive).

Q: With Nc1ccc(N=Nc2ccccc2)c(N)n1 as the compound, how does the activity change, negative = cytotoxicity read?
A: The activity change, negative = cytotoxicity was -20% (inactive).
